# Data reported in PubChem BioAssay.
# The source made the active and inactive calls. Unless noted, how the calls were made is not given here.
# What was measured:
# [1] = compound effects on lung adenocarcinoma cell viability – A549, calcein-AM fluorescence, 48 h, basal, profiling panel (AID 1162); conditions: higher = more signal; further: test concentration not given here
# [2] = compound effects on differentiated 3T3-L1 adipocyte viability – cell-based, 3T3-L1 adipocytes, calcein-AM fluorescence, 48 h, basal, profiling panel (AID 1163); conditions: 3T3-L1 adipocytes viability, higher = more signal; further: test concentration not given here
# [3] = compound effects on hepatocellular carcinoma cell viability – HepG2, calcein-AM fluorescence, 48 h, basal, profiling panel (AID 1164); conditions: higher = more signal; further: test concentration not given here
# [4] = compound effects on multiple myeloma cell viability – MM1S, calcein-AM fluorescence, 48 h, basal, profiling panel (AID 1165); conditions: higher = more signal; further: test concentration not given here
# [5] = calcein-AM signal in unstimulated myeloma cells – cell-based, calcein-AM fluorescence, 48 h, PK04 Diversity Set, profiling panel (AID 1166); conditions: RPMI8226 myeloma viability, higher = more signal;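 further: cells grown under basal conditions without added stimulus; test concentration not given here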
# [6] = JC-1 mitochondrial signal, unstimulated HepG2 cells – cell-based, JC-1 fluorescence, 24 h, 100 nL compound, profiling panel (AID 1167); conditions: HepG2 mitochondrial potential, higher = more signal; further: test concentration not given here
# [7] = JC-1 mitochondrial signal, unstimulated adipocytes – cell-based, JC-1 fluorescence, 3T3-L1 adipocytes, 24 h, 100 nL compound, profiling panel (AID 1168); conditions: JC-1 mitochondrial fluorescence, higher = more signal, called active from +8 up or from −8 down; further: test concentration not given here
# [8] = JC-1 mitochondrial signal, unstimulated myeloma cells – cell-based, JC-1 fluorescence, RPMI8226, 24 h, 100 nL compound, profiling panel (AID 1169); conditions: JC-1 mitochondrial potential fluorescence, higher = more signal; further: test concentration not given here
# [9] = JC-1 mitochondrial signal, unstimulated MM1S myeloma – cell-based, JC-1 fluorescence, 24 h, 100 nL compound, profiling panel (AID 1170); conditions: MM1S mitochondrial potential, higher = more signal; further: test concentration not given here
# [10] = resazurin metabolic signal in A549 cells – cell-based, resazurin fluorescence, 24 h, PK04 Diversity Set, profiling panel (AID 1171); conditions: A549 viability, higher = more signal, called active from +8 up or from −8 down; further: test concentration not given here
# [11] = resazurin metabolic signal in HepG2 cells – cell-based, resazurin fluorescence, 24 h, PK04 Diversity Set, profiling panel (AID 1172); conditions: HepG2 viability, higher = more signal; further: test concentration not given here
# [12] = budding yeast growth changes without added modifier – OD600, strain BY4716, 24 h, basal condition, primary screen (AID 1173); conditions: S. cerevisiae BY4716 growth, OD600, 24 h; higher = more signal, called active from +8 up or from −8 down
# [13] = viability profiling in MM1S myeloma cells – cell-based, resazurin fluorescence, basal, 24 h, PK04 Diversity Set, profiling panel (AID 1174); conditions: higher = more signal, called active from +8 up or from −8 down; further: test concentration not given here
# [14] = biological target: Dihydroorotate dehydrogenase (quinone), mitochondrial (Plasmodium falciparum (isolate 3D7)) (UniProt Q08210); experiment: inhibition of P. falciparum DHODH – biochemical, C-terminal His tag, absorbance 600 nm, primary screen (AID 1175); conditions: PfDHODH enzyme, DCIP absorbance 600 nm; higher = more signal, called active from +8 up or from −8 down;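 further: recombinant parasite enzyme with a five histidine tag at its C terminus; test concentration not given here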
# Sequence of Dihydroorotate dehydrogenase (quinone), mitochondrial (Plasmodium falciparum (isolate 3D7)) (Q08210 whole entry, looked up): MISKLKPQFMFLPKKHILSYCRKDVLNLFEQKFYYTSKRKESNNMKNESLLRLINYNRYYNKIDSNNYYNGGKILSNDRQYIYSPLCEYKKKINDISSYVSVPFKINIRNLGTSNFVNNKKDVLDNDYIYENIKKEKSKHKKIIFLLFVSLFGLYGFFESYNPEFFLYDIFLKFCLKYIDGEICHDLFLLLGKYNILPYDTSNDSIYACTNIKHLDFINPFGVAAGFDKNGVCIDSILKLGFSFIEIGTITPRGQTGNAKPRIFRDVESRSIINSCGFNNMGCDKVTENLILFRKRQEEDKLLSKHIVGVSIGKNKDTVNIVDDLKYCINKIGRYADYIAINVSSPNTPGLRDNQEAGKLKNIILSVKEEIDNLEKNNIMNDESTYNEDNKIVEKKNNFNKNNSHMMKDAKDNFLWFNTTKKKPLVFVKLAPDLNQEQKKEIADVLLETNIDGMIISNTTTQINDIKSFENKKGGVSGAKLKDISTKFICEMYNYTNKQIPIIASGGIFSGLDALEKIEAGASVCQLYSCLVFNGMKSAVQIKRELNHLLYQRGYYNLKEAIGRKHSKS
# [15] = inhibition of PAO1 biofilm formation – strain PAO1, LB-PBS medium, absorbance 600 nm, primary screen (AID 1176); further: test concentration not given here; conditions: P. aeruginosa PAO1 growth/biofilm, A600, 12 h; higher = more signal
# [16] = growth modulation of vineyard yeast isolate – strain RM11-1a, OD600, basal, 24 h, primary screen (AID 1177);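 further: cultures grown under basal conditions with no added stressor; test concentration not given here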; conditions: S. cerevisiae RM11-1a growth, OD600, 24 h; higher = more signal, called active from +8 up or from −8 down
# [17] = growth of efflux-deficient E. coli DRC39 – strain DRC39, OD650, 24 h, E. coli filamentation inducers, primary screen (AID 1178);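 further: growth measured as culture turbidity by optical density at 650 nm; test concentration not given here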; conditions: E. coli DRC39 acrAB, higher = more signal, called active from +8 up or from −8 down
# [18] = growth of efflux-deficient E. coli DRC39 – strain DRC39, OD650, 48 h, E. coli filamentation inducers, primary screen (AID 1179);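 further: screen aims at cell division blockers that make cells filament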; conditions: E. coli DRC39 delta-acrAB growth, higher = more signal, called active from +8 up or from −8 down
# [19] = viability profiling in RPMI8226 myeloma cells – cell-based, resazurin fluorescence, basal, 24 h, PK04 Diversity Set, profiling panel (AID 1180); conditions: higher = more signal;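 further: RPMI8826 multiple myeloma cell line at 5000 cells per well; test concentration not given here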
# [20] = biological target: E3 ubiquitin-protein ligase XIAP (Homo sapiens) (UniProt P98170); experiment: small molecules binding XIAP protein – biophysical, small-molecule microarray, fluorescence 635 nm, primary screen (AID 1181); conditions: higher = more signal;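 further: score merges 667 nm emission and signal to noise over triplicate slides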
# Sequence of E3 ubiquitin-protein ligase XIAP (Homo sapiens) (P98170 whole entry, looked up): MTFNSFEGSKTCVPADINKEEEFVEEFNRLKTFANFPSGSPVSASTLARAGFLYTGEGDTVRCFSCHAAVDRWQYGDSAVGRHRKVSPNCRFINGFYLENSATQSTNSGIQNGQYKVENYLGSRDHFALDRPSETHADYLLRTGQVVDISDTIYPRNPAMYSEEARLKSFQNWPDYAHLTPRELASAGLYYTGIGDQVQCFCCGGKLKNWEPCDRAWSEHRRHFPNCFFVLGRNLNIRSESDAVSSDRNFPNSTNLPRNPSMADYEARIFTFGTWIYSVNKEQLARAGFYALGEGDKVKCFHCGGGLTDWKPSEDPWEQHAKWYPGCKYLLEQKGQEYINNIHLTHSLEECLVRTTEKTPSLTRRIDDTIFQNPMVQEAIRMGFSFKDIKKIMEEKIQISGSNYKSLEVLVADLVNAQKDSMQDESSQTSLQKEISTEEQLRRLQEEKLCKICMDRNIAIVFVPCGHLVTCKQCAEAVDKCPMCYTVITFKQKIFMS
SMILES,z-score [1],z-score [2],z-score [3],z-score [4],z-score [5],z-score [6],z-score [7],z-score [8],z-score [9],z-score [10],z-score [11],z-score [12],z-score [13],composite z-score [14],z-score [15],z-score [16],z-score [17],z-score [18],z-score [19],composite z-score [20]
COc1ccc(O[C@@H]2[C@H](O)CO[C@@H]2C=Cc2ccccc2)cc1,0.069,1.72,-0.0757,-2.82,-1.1,1.11,0.6 (inactive),0.132,0.322,-0.548 (inactive),-0.489,-2.44 (inactive),0.995 (inactive),-3.01 (inactive),0.815 (inactive),-0.614 (inactive),-1.16 (inactive),-1.93 (inactive),0.54,0.0975
COC(=O)CC=C[C@@H](C)[C@@H](C=NOC[C@H]1O[C@H](c2ccccc2)C=C[C@@H]1Oc1ccc(OC)cc1)OC,0.0124,-0.701,-0.56,-0.831,-0.209,-1.05,-0.506 (inactive),0.16,-0.327,1.06 (inactive),0.167,0.805 (inactive),0.0784 (inactive),0.388 (inactive),0.335 (inactive),0.065 (inactive),0.0177 (inactive),-0.0331 (inactive),0.264,0.127
COc1cccc([C@H]2Oc3ccc(OC)cc3C(=NOC[C@@H](O)[C@H]3O[C@@H]4OC(C)(C)O[C@@H]4[C@H]3O)[C@@H]2O)c1,-0.0077,0.568,-1.49,-0.174,-0.684,-1.27,-0.751 (inactive),-0.578,0.49,-0.794 (inactive),-0.791,-6.98 (inactive),-1.21 (inactive),0.474 (inactive),0.56 (inactive),-0.0039 (inactive),-0.218 (inactive),0.0308 (inactive),-0.687,0.0865
CC(=O)OC[C@H]1OC(ON=CC[C@@H]2C=C[C@H](OC(C)=O)[C@@H](COC(C)=O)O2)[C@H](OC(C)=O)[C@@H](OC(C)=O)[C@@H]1OC(C)=O (stereo not given in full),-0.49,-0.403,-1.12,-0.092,-0.878,0.0783,-2.76 (inactive),-0.796,0.23,0.103 (inactive),0.186,0.352 (inactive),-0.919 (inactive),-0.753 (inactive),-0.0903 (inactive),-0.618 (inactive),0.938 (inactive),0.583 (inactive),0.169,0.0982
COC(=O)NCC=Cc1nc(CCCO)co1,0.206,-0.683,0.392,0.225,0.0204,-0.64,0.331 (inactive),-0.0369,-0.606,-0.238 (inactive),-0.0091,0.41 (inactive),-0.295 (inactive),-0.706 (inactive),-0.245 (inactive),0.414 (inactive),0.107 (inactive),0.438 (inactive),-0.626,-0.117
COC(=O)[C@H](C)NC(=O)CCC1CC(OC(=O)NCCc2ccc(F)cc2)CC2(CCCC(COC(=O)NCCC(C)C)O2)O1 (stereo not given in full),1.22,0.464,-0.814,-3.65,-0.883,-0.591,0.521 (inactive),0.198,-1.51,0.693 (inactive),-0.666,-1.27 (inactive),0.711 (inactive),-2.05 (inactive),0.675 (inactive),-1.15 (inactive),0.29 (inactive),-0.947 (inactive),0.967,-0.102
C#CCCCON=C1C[C@@H](O)[C@@H](O)[C@@H]2[C@@H]3C(=O)N(c4ccc(F)cc4F)C(=O)[C@@H]3CC[C@@H]12,-0.194,-0.566,-1.07,0.344,-0.865,0.843,-1.15 (inactive),0.0995,-0.413,0.193 (inactive),1.49,-0.652 (inactive),0.225 (inactive),-0.278 (inactive),-1.25 (inactive),-1.07 (inactive),-0.0313 (inactive),-0.152 (inactive),0.33,-0.0786
CCOC(=O)[C@H](CC(C)C)NC(=O)CCC1CC(OC(=O)NCc2ccc3c(c2)OCO3)CC2(CCCC(COC(=O)NCc3cccc(C(F)(F)F)c3)O2)O1 (stereo not given in full),0.112,0.214,-0.503,0.0777,-3.36,1.85,-0.176 (inactive),0.525,-0.412,-0.175 (inactive),-0.54,0.3 (inactive),0.639 (inactive),0.0645 (inactive),-0.0691 (inactive),0.683 (inactive),-0.718 (inactive),-0.0974 (inactive),0.328,-0.148
COc1cccc([C@H]2Oc3ccc(OC)cc3C(=NO[C@H](C)c3cn([C@H](CO)Cc4ccccc4)nn3)[C@@H]2O)c1,-0.16,0.131,-0.489,-0.0922,-0.719,-1.81,-3.16 (inactive),-0.0494,-0.252,0.286 (inactive),-0.26,0.723 (inactive),-0.328 (inactive),-0.755 (inactive),0.417 (inactive),-1.11 (inactive),0.753 (inactive),0.571 (inactive),0.249,-0.278
CCOC(=O)[C@H](CC(C)C)NC(=O)CCC1CC(OC(=O)NCc2cccc3ccccc23)CC2(CCCC(COC(=O)NCCC(C)C)O2)O1 (stereo not given in full),2.25,0.944,0.312,-3.2,-1.05,0.162,0.199 (inactive),-0.17,-1.27,0.169 (inactive),0.232,-2.17 (inactive),0.771 (inactive),-2.64 (inactive),0.131 (inactive),-3.91 (inactive),-0.259 (inactive),-0.457 (inactive),-0.286,0.117
CCCCc1nc2c(c3c1C[C@H](C)OC3)CN(CCOc1ccccc1)CC2,1.71,0.734,0.681,0.039,-0.657,1.76,0.494 (inactive),0.539,0.568,-0.682 (inactive),-0.492,-3.28 (inactive),0.422 (inactive),-0.845 (inactive),1.1 (inactive),-1.49 (inactive),1.18 (inactive),-0.908 (inactive),0.386,0.437
CO[C@H]1COC(=O)[C@@H](C)COC(=O)[C@H](COCc2ccccc2)NC(=O)CC=C[C@H]1C,0.362,0.293,0.298,0.555,0.34,1.36,-0.213 (inactive),0.529,2.5,0.266 (inactive),-0.238,-1.58 (inactive),0.671 (inactive),0.604 (inactive),-0.543 (inactive),0.085 (inactive),1.05 (inactive),-0.997 (inactive),0.267,0.227
CCN1C(=O)[C@H]2[C@H]3[C@H](O)[C@H](O)CC(=NO[C@@H](C)c4cn([C@H](CO)Cc5ccccc5)nn4)[C@@H]3CC[C@H]2C1=O,-0.293,0.0248,-0.644,-1.59,-0.784,-0.559,-1.49 (inactive),0.695,0.0117,-0.499 (inactive),-0.817,0.833 (inactive),-0.866 (inactive),-0.642 (inactive),0.135 (inactive),0.47 (inactive),0.121 (inactive),-0.336 (inactive),-0.504,0.0451
CCOC(=O)[C@H](CC(C)C)NC(=O)CCC1CC(OC(=O)NCc2cccc3ccccc23)CC2(CCCC(COC(=O)NCCCN3CCCC3=O)O2)O1 (stereo not given in full),0.367,1.15,-0.839,-0.0471,-1.31,0.106,-0.636 (inactive),-0.555,-1.15,0.489 (inactive),0.281,-0.761 (inactive),0.826 (inactive),0.0067 (inactive),-0.47 (inactive),0.209 (inactive),-0.134 (inactive),0.323 (inactive),-0.241,-0.104
